# Laboratory results: PubChem BioAssay
# Calls of active or inactive are those of the source. Unless noted, how the calls were made is not given here.
# Tests used:
# [1] = anti-His antibody binders, primary screen, artefact control for SMM control protein annotation, biochemical, small-molecule microarray, 635 nm fluorescence (AID 1128); settings: anti-His Alexa647 antibody binding, higher = more signal;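 further: score merges feature fluorescence with signal-to-noise for each printed compound spot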
# [2] = tested on: Human papillomavirus type 1a E7 protein (residues 1-88); test: HPV1a E7 small-molecule binders, primary screen, biochemical, small-molecule microarray, residues 1-88, 635 nm (AID 1129); settings: small-molecule microarray binding, fluorescence 635 nm; higher = more signal
# [3] = molecular target: Focal adhesion kinase 1 (Homo sapiens) (UniProt Q05397); test: small-molecule microarray binders of FAK, primary screen, biochemical, 635/667 nm fluorescence, BSA, DTT (AID 1130); settings: PTK2 binding, 635 nm fluorescence, higher = more signal;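 further: composite of spot emission at 667 nm and signal to noise over triplicate slides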
# [4] = tested on: Fibrinogen (Alexa647-labelled); test: fibrinogen binders on compound microarrays, profiling panel, artefact control for SMM control-protein annotation, biochemical, small-molecule microarray, 635/667 nm fluorescence (AID 1131); settings: fibrinogen-A647 binding fluorescence, higher = more signal;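 further: z-score merges 667 nm fluorescence with per-spot signal-to-noise over triplicate slides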
# [5] = molecular target: Follistatin (Homo sapiens) (UniProt P19883); test: follistatin binders on small-molecule microarrays, primary screen, biochemical, small-molecule microarray, 635/667 nm fluorescence (AID 1132); settings: FST binding, 635 nm fluorescence, higher = more signal
# [6] = molecular target: Fibroblast growth factor 2 (Homo sapiens) (UniProt P09038); test: FGF2 binders on small-molecule microarrays, primary screen, biochemical, small-molecule microarray, 635/667 nm fluorescence (AID 1133); settings: small-molecule microarray binding, FGF2, fluorescence 635/667; higher = more signal
# [7] = mitochondrial membrane potential change in A549 cells, profiling panel, cell-based, JC-1 fluorescence, basal, 24 h, 100 nL (AID 1138); settings: higher = more signal;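 further: A549 lung adenocarcinoma cells under basal conditions with no added stimulus; test concentration not given here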
# Lefty1 = Lefty1 binders on small-molecule microarrays, primary screen, biochemical, small-molecule microarray, 635/667 nm fluorescence (AID 1139); settings: small-molecule microarray binding, fluorescence 635/667; higher = more signal
# [8] = tested on: wheat germ agglutinin (Triticum aestivum), Alexa647-labelled; test: wheat germ agglutinin binders on compound microarrays, profiling panel, artefact control for SMM control-protein annotation, biochemical, small-molecule microarray, 635/667 nm fluorescence (AID 1140); settings: WGA-A647 binding, 635 nm fluorescence, higher = more signal;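 further: score merges 667 nm feature emission with signal to noise over triplicate slides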
# [9] = molecular target: Luciferin 4-monooxygenase (Photinus pyralis) (UniProt P08659); test: firefly luciferase enzyme inhibitors, primary screen, biochemical, luminescence, purified enzyme, 2006 set (AID 1141); settings: SteadyGlo luminescence, 30 min, higher = more signal, called active from +8 up or from −8 down;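 further: cell-free assay with purified firefly luciferase at 100 ng per well in PBS; test concentration not given here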
# [10] = tested on: Wnt5a (protein binding on small-molecule microarray); test: Wnt5a binders on small-molecule microarray, primary screen, biophysical, 635/667 nm fluorescence (AID 1142); settings: 635 nm fluorescence, higher = more signal;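 further: fluorescence read at 667 nm with signal to noise per printed feature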
# [11] = cell viability in Huh7 cells, primary screen, cytotoxicity control for HCV replication inhibitor project, CellTiter-Glo luminescence, basal, 48 h (AID 1143); settings: Huh7 HCV replicon, higher = more signal, called active from +8 up or from −8 down;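 further: Huh7 hepatoma cells carrying a hepatitis C replication reporter with no stimulus; test concentration not given here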
# [12] = P. aeruginosa biofilm formation inhibitors, primary screen, PAO1 strain, BacTiter-Glo luminescence, LB-PBS (AID 1144); settings: 12 h, higher = more signal
# [13] = CREB reporter modulators without forskolin, primary screen, cell-based, PC12, CRE-LacZ reporter, unstimulated (AID 1145); settings: no forskolin, luminescence, 4.5 h, higher = more signal, called active from +8 up or from −8 down
# [14] = CREB reporter modulators under forskolin, primary screen, cell-based, PC12, CRE-LacZ reporter, forskolin-stimulated (AID 1146); settings: luminescence, 4.5 h, higher = more signal, called active from +8 up or from −8 down;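 further: PC12 cells with 6xCRE LacZ reporter stimulated by forskolin 10 µM; beta-galactosidase reporter signal reflecting CREB driven transcription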
# [15] = molecular target: Streptavidin (Streptomyces avidinii) (UniProt P22629); test: streptavidin binders on small-molecule microarray, primary screen, artefact control for SMM compound annotation, biophysical, 635/667 nm fluorescence (AID 1147); settings: streptavidin binding, higher = more signal;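 further: signal reflects streptavidin binding to arrayed compounds as a control protein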
# [16] = small-molecule binders of probe aInhba, primary screen, biochemical, small-molecule microarray, 635/667 nm fluorescence (AID 1148); settings: higher = more signal;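 further: score merges 667nm spot fluorescence with signal-to-noise for antibody binding to printed compounds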
# Torsin-1A (Homo sapiens) [17] = molecular target: Torsin-1A (Homo sapiens) (UniProt O14656); test: torsin A binders from cell lysate, primary screen, small-molecule microarray, wild-type, 635/667 nm (AID 1149); settings: COS7 hTOR1A-WT lysate, 635 nm fluorescence, higher = more signal
# Torsin-1A (Homo sapiens) [18] = molecular target: Torsin-1A (Homo sapiens) (UniProt O14656); test: small-molecule binders of mutant TOR1A in lysate, primary screen, cell lysate, small-molecule microarray, COS7 lysate, 635/667 nm fluorescence (AID 1150); settings: COS7 hTOR1A mutant lysate, 635 nm fluorescence, higher = more signal;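 further: score pools 667 nm emission and signal to noise measuring lysate protein binding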
# [19] = tested on: Sonic hedgehog protein (Shh); test: small-molecule binders of Shh protein, primary screen, biochemical, small-molecule microarray, 635/667 nm fluorescence (AID 1151); settings: small-molecule microarray binding, 635 nm fluorescence; higher = more signal;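 further: Shh protein binding to compounds spotted on small-molecule microarray slides; score combines spot fluorescence intensity with signal-to-noise across triplicate slides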
# Luciferin 4-monooxygenase (Photinus pyralis), sequence (P08659 whole entry, looked up): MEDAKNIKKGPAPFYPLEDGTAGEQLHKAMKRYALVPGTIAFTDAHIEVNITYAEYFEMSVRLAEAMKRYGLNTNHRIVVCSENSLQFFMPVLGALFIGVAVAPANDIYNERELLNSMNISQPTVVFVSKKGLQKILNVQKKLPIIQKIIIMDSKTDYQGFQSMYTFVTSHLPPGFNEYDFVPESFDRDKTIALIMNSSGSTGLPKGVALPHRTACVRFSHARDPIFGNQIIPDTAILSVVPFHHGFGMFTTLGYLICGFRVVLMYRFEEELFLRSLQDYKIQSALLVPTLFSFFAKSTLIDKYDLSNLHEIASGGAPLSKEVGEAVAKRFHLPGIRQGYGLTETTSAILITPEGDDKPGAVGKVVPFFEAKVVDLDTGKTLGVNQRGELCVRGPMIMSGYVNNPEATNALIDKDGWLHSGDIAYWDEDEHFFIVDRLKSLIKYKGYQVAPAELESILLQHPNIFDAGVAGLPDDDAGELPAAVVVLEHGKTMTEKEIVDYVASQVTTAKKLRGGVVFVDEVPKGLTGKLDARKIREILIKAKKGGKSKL
# Torsin-1A (Homo sapiens), sequence (O14656 whole entry, looked up): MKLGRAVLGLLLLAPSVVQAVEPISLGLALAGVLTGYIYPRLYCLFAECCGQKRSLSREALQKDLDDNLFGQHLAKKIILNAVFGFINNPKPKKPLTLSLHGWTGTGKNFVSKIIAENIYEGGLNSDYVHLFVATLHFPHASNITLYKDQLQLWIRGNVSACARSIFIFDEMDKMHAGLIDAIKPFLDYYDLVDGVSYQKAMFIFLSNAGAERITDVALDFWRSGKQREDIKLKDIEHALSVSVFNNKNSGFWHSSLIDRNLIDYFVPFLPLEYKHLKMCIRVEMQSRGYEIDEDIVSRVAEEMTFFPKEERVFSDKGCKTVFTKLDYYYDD
# Streptavidin (Streptomyces avidinii), sequence (P22629 whole entry, looked up): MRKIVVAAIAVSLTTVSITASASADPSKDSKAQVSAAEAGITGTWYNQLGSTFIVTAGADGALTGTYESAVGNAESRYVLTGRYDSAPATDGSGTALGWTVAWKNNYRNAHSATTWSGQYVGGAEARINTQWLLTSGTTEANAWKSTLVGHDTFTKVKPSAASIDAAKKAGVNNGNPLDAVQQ
# Focal adhesion kinase 1 (Homo sapiens), sequence (Q05397 whole entry, looked up): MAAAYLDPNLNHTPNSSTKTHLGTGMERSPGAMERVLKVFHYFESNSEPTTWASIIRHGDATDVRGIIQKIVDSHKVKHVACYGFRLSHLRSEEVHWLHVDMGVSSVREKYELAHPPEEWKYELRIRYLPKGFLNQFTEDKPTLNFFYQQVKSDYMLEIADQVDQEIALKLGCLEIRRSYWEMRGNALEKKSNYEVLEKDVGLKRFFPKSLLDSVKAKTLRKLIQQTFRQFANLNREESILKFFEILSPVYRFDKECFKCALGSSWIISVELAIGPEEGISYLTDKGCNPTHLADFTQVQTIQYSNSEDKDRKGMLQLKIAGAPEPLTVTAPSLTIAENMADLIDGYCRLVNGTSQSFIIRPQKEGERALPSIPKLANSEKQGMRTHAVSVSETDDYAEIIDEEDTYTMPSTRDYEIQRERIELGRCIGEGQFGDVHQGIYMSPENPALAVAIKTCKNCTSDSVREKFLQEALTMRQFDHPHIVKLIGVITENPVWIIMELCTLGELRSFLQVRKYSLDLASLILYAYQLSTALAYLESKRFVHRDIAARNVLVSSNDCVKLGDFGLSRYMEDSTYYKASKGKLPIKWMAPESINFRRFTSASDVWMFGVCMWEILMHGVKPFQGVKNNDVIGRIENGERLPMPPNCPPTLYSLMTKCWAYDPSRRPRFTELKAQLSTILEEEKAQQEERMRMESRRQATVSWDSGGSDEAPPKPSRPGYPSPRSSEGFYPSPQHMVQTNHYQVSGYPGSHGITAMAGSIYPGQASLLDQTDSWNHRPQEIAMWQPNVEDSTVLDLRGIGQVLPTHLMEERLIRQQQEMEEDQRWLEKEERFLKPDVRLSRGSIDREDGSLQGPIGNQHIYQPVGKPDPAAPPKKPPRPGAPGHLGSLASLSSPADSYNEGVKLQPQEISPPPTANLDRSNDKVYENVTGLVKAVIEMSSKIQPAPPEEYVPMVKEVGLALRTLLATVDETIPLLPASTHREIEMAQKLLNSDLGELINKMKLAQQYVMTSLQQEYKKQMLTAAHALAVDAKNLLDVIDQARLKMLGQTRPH
# Follistatin (Homo sapiens), sequence (P19883 whole entry, looked up): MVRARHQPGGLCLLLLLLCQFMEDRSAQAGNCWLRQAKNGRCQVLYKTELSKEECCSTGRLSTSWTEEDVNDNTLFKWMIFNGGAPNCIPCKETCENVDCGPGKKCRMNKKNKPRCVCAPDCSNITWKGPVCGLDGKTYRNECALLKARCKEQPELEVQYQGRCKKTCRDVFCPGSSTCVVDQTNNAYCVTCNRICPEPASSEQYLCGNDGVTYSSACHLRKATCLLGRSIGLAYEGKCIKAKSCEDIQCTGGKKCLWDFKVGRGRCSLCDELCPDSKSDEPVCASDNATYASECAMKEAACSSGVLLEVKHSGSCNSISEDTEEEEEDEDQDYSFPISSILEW
# Fibroblast growth factor 2 (Homo sapiens), sequence (P09038 whole entry, looked up): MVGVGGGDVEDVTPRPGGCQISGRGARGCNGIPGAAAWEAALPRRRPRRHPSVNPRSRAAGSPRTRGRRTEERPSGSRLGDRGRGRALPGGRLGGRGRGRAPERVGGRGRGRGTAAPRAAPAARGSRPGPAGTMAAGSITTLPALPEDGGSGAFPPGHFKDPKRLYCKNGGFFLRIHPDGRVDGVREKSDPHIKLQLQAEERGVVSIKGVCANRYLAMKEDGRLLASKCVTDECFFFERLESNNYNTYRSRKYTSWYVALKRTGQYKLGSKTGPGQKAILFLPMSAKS
smiles,measurement,setting,value
COc1ccc(CCNC(=O)[C@@]2(C)c3ccccc3C(=O)N(c3ccc(C)cn3)[C@H]2c2ccc(CO)cc2)cc1,composite z-score,[1],-0.463
same,composite z-score,[2],-0.0172
same,composite z-score,[3],-0.284
same,composite z-score,[4],-1.95
same,composite z-score,[5],-0.298
same,composite z-score,[6],-1.09
same,z-score,[7],0.14
same,composite z-score,Lefty1,-0.601
same,composite z-score,[8],-0.902
same,z-score,[9],1.14 (inactive)
same,composite z-score,[10],-0.49
same,z-score,[11],-0.998 (inactive)
same,z-score,[12],-0.604 (inactive)
same,z-score,[13],-0.0888 (inactive)
same,z-score,[14],-0.371 (inactive)
same,composite z-score,[15],-0.712
same,composite z-score,[16],-0.183
same,composite z-score,Torsin-1A (Homo sapiens) [17],-2.16
same,composite z-score,Torsin-1A (Homo sapiens) [18],-1.44
same,composite z-score,[19],-0.797
CCC(CC)C(O)C1C=CC2C(=O)N(c3ccccc3)C(=O)C2N1Nc1ccccc1 (stereo not given),composite z-score,[1],1.51
same,composite z-score,[2],1.25
same,composite z-score,[3],0.633
same,composite z-score,[4],1
same,composite z-score,[5],1.06
same,composite z-score,[6],0.514
same,z-score,[7],-0.117
same,composite z-score,Lefty1,0.858
same,composite z-score,[8],1.03
same,z-score,[9],-1.9 (inactive)
same,composite z-score,[10],0.213
same,z-score,[11],-0.125 (inactive)
same,z-score,[12],-1.63 (inactive)
same,z-score,[13],1.01 (inactive)
same,z-score,[14],-0.814 (inactive)
same,composite z-score,[15],1.21
same,composite z-score,[16],0.948
same,composite z-score,Torsin-1A (Homo sapiens) [17],-0.0952
same,composite z-score,Torsin-1A (Homo sapiens) [18],0.423
same,composite z-score,[19],0.494
COCCOC(=O)N1C(=O)[C@@]2(c3cc(C#Cc4ccc(OC)cc4)ccc31)[C@H](c1ccc(O)cc1)N1[C@H](c3ccccc3)[C@H](c3ccccc3)OC(=O)[C@H]1[C@@H]2C(=O)Nc1nc2ccccc2s1,composite z-score,[1],0.513
same,composite z-score,[2],1.19
same,composite z-score,[3],-0.0177
same,composite z-score,[4],0.939
same,composite z-score,[5],1.26
same,composite z-score,[6],0.499
same,z-score,[7],-2.06
same,composite z-score,Lefty1,0.617
same,composite z-score,[8],0.649
same,z-score,[9],-0.894 (inactive)
same,composite z-score,[10],0.169
same,z-score,[11],-1.07 (inactive)
same,z-score,[12],-0.155 (inactive)
same,z-score,[13],0.182 (inactive)
same,z-score,[14],-0.0609 (inactive)
same,composite z-score,[15],0.302
same,composite z-score,[16],-0.11
same,composite z-score,Torsin-1A (Homo sapiens) [17],0.277
same,composite z-score,Torsin-1A (Homo sapiens) [18],0.226
same,composite z-score,[19],1.76
COCCCNC(=O)[C@@H]1c2ccccc2C(=O)N(Cc2ccccc2OC)[C@H]1c1ccc(CO)cc1,composite z-score,[1],2.1
same,composite z-score,[2],0.133
same,composite z-score,[3],0.503
same,composite z-score,[4],-0.444
same,composite z-score,[5],0.832
same,composite z-score,[6],1.42
same,z-score,[7],-0.374
same,composite z-score,Lefty1,1.07
same,composite z-score,[8],0.701
same,z-score,[9],1.43 (inactive)
same,composite z-score,[10],0.924
same,z-score,[11],-4.79 (inactive)
same,z-score,[12],-2.25 (inactive)
same,z-score,[13],-0.502 (inactive)
same,z-score,[14],0.715 (inactive)
same,composite z-score,[15],-0.665
same,composite z-score,[16],-0.0136
same,composite z-score,Torsin-1A (Homo sapiens) [17],0.825
same,composite z-score,Torsin-1A (Homo sapiens) [18],-0.206
same,composite z-score,[19],2.03
COCC(=C=CC[C@H](O)c1ccccc1OCCO)CCO,composite z-score,[1],-0.69
same,composite z-score,[2],0.268
same,composite z-score,[3],0.432
same,composite z-score,[4],0.869
same,composite z-score,[5],0.992
same,composite z-score,[6],1.11
same,z-score,[7],0.417
same,composite z-score,Lefty1,1.15
same,composite z-score,[8],1.14
same,z-score,[9],0.109 (inactive)
same,composite z-score,[10],0.0821
same,z-score,[11],-0.231 (inactive)
same,z-score,[12],-0.109 (inactive)
same,z-score,[13],2.48 (inactive)
same,z-score,[14],1.01 (inactive)
same,composite z-score,[15],-0.193
same,composite z-score,[16],0.115
same,composite z-score,Torsin-1A (Homo sapiens) [17],0.871
same,composite z-score,Torsin-1A (Homo sapiens) [18],0.542
same,composite z-score,[19],1.09
O=C1C[C@@](C(=O)NCc2ccccc2)(c2ccc([N+](=O)[O-])cc2)[C@@H](c2ccc(CO)cc2)N1CC12CC3CC(CC(C3)C1)C2,composite z-score,[1],0.729
same,composite z-score,[2],1.19
same,composite z-score,[3],1.42
same,composite z-score,[4],-0.151
same,composite z-score,[5],1.33
same,composite z-score,[6],1.46
same,z-score,[7],1.44
same,composite z-score,Lefty1,0.943
same,composite z-score,[8],0.162
same,z-score,[9],-0.756 (inactive)
same,composite z-score,[10],0.38
same,z-score,[11],-4.73 (inactive)
same,z-score,[12],0.657 (inactive)
same,z-score,[13],0.674 (inactive)
same,z-score,[14],-0.841 (inactive)
same,composite z-score,[15],-0.243
same,composite z-score,[16],-0.189
same,composite z-score,Torsin-1A (Homo sapiens) [17],0.352
same,composite z-score,Torsin-1A (Homo sapiens) [18],0.368
same,composite z-score,[19],1.99
CC(C)N1CC=CC23O[C@@H]4C=CCOC(=O)[C@@H]4[C@H]2C(=O)N(CCCCCO)[C@@H]3C1=O (stereo not given in full),composite z-score,[1],2.11
same,composite z-score,[2],-0.01
same,composite z-score,[3],0.345
same,composite z-score,[4],-1.86
same,composite z-score,[5],-0.382
same,composite z-score,[6],-0.377
same,z-score,[7],-0.178
same,composite z-score,Lefty1,0.204
same,composite z-score,[8],0.0322
same,z-score,[9],-3.48 (inactive)
same,composite z-score,[10],-0.094
same,z-score,[11],-1.27 (inactive)
same,z-score,[12],-1.56 (inactive)
same,z-score,[13],-1.72 (inactive)
same,z-score,[14],-0.679 (inactive)
same,composite z-score,[15],-0.48
same,composite z-score,[16],-0.152
same,composite z-score,Torsin-1A (Homo sapiens) [17],-0.167
same,composite z-score,Torsin-1A (Homo sapiens) [18],1.09
same,composite z-score,[19],0.0095
